Experimental data as given in PubChem BioAssay (NCATS).
Results filed as inconclusive are left out. Entries that show only a call come without a potency. The source made the active and inactive calls. Calls come from the whole dose curve; as a rule, active = well fitted cell-killing curve with a large enough effect; inconclusive = small, poorly fitted or top-dose-only effect; inactive = no such curve, though single readings can be large or run the other way.

assay: qHTS of pediatric cancer cell lines to identify multiple opportunities for drug repurposing: Primary screen for A673 cells (AID 1347092); details: A673 Ewing sarcoma viability, CellTiter-Glo ATP luminescence, 48 h; series mostly up to 46 µM; note: nearly all actives have a fitted effect of over 45% in size
Procedure, shortened: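 Cell viability of A673 measured by CellTiter-Glo ATP luminescence after 48 hours compound exposure. Dilution series spanned 0.78 nM to 46 µM (MIPE, 11-point) or 0.59 nM to 46 µM (NPC, 8-point); bortezomib 2.3 uM positive control.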
Potency is the fitted concentration of half-maximal effect.

| SMILES | Potency |
| --- | --- |
| CC(C)NC(=O)c1ccc(C=O)cc1 | inactive |
| CCN1CCN(C(=O)N[C@@H](C(=O)N[C@@H]2C(=O)N3[C@@H]2SC(C)(C)[C@H]3C(=O)O)c2ccccc2)C(=O)C1=O | inactive |
| Cc1sccc1Br | inactive |
| COc1ccc2c(c1)c(CC(=O)OC/C=C(\C)CC/C=C(\C)CCC=C(C)C)c(C)n2C(=O)c1ccc(Cl)cc1 | inactive |
| COc1ccc(/C(C)=C/C(=O)O)c(OC)c1 | inactive |
| Cc1cc(CCCOc2c(C)cc(-c3noc(C(F)(F)F)n3)cc2C)on1 | inactive |
| CCc1cccc2c(CCO)c[nH]c12 | inactive |
| CC(C)C(C)(C)C(C)(C)C(C)(C)S | inactive |
| COc1ccc2c(c1)CCCC2=O | inactive |
| Cc1cc(OCCOCC[N+](C)(C)Cc2ccccc2)ccc1C(C)(C)CC(C)(C)C | 10.6 µM (active) |
| COC(=O)C1=C(C)NC(C)=C(C(=O)OCCc2ccc(N3CCN(C(c4ccccc4)c4ccccc4)CC3)cc2)C1c1cccc([N+](=O)[O-])c1 (configuration not stated) | inactive |
| CCn1ccc(NS(=O)(=O)c2ccc(N)cc2)nc1=O | inactive |
| COc1cc(OC)nc(O[C@H](C(=O)O)C(OC)(c2ccccc2)c2ccccc2)n1 | inactive |
| CCC(=O)O[C@]1(C(=O)COC)[C@@H](C)C[C@H]2[C@@H]3CCC4=CC(=O)C=C[C@]4(C)C3(F)[C@@H](O)C[C@@]21C (some centres not stated) | inactive |
| Cc1cccc(OCC(O)CNC(C)(C)C)c1C (configuration not stated) | inactive |
| Cc1cc(O)c2c(O)c3c(O)cccc3cc2c1 | inactive |
| Fc1ccc(C(c2ccc(F)cc2)N2CCNCC2)cc1 | inactive |
| CC(CC(C#N)(c1ccccc1)C(C)C)N(C)C (configuration not stated) | inactive |
| Cc1oc(-c2ccccc2)nc1CCC(=O)c1ccc(CC2SC(=O)NC2=O)cc1 (configuration not stated) | inactive |
| CC(NN)c1ccccc1 (configuration not stated) | inactive |
| CCCCC(CC)CNC(=O)CC(C)OC(=O)CCC(=O)O (configuration not stated) | inactive |
| Cn1c(=O)c2c(ncn2CC(=O)O)n(C)c1=O | inactive |
| Cc1ccc(C(C)OC(=O)C2(C)CCC(C(=O)O)C2(C)C)cc1 (configuration not stated) | inactive |
| C[C@H](CN1CCCC1)C(=O)c1ccc(C(F)(F)F)cc1 | inactive |
| CC[N+]1(CC)CCC(=C(c2ccccc2)c2ccccc2)C1C (configuration not stated) | inactive |
| COc1ccc2cc(C=O)ccc2c1 | inactive |
| CC(=O)O[C@@H]1C(=O)O[C@@H]2[C@H]1OC(=O)[C@@H]2OC(C)=O | 13.3 µM (active) |
